We go through 23 compounds from PubChem BioAssay (EPA / NIEHS).

Inconclusive results are not listed. Calls of active or inactive are those of the source. The calls were made as follows, unless noted: active = hit-call score of the fitted dose curve at least 0.9, where 1 is the maximum; inactive = score below 0.9.

Read-out in test [1]: Monokine induced gamma interferon (MIG), CXCL9 (gene 4283)
Put plainly: BSK_SAg_MIG: BioMAP Diversity Plus: SAg Assay for Monokine induced gamma interferon (MIG) Biomarker Activity (AID 2283092). As to conditions: primary human HUVEC with PBMC; actives raise or lower the signal. The gist of the method:
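Measures CXCL9 protein by ELISA in a human vascular primary-cell co-culture (umbilical vein endothelium with PBMC) 24 h after chemical addition. Activity is scored up or down from the DMSO control.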

Test [2] in a line: BSK_SAg_PBMCCytotoxicity: PBMC Cytotoxicity Assessment in the BioMAP Diversity Plus: SAg Assay (AID 2283093).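 Also: fitted both ways against DMSO so a hit may be loss or gain of signal.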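 As to AC50: PBMC superantigen activated with SEB plus TSST-1 one hour after compound addition.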 The note with it: primary human HUVEC with PBMC. The gist of the method:
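PBMC viability by Alamar Blue reduction, fluorescence read at 546/580 nm after 6 h dye exposure. Cells were dosed 1 h before SEB plus TSST-1 activation (20 ng/mL final each), then held 90 h; endothelial/PBMC human co-culture.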

Read-out in test [3]: Interleukin-8 (IL8), CXCL8 (gene 3576)
Put plainly: BSK_SAg_IL8: BioMAP Diversity Plus: SAg Assay for Interleukin-8 (IL8) Biomarker Activity (AID 2283094). The note with it: primary human HUVEC with PBMC; actives raise or lower the signal. The procedure, abridged: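 Primary human endothelial cells with PBMC, exposed 24 h; IL-8 determined by ELISA, analysed bidirectionally relative to DMSO.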

Test [4] in a line: BSK_SAg_Proliferation: Cell Proliferation Assessment in the BioMAP Diversity Plus: SAg Assay (AID 2283095).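 Also: relative cell number as total protein by SRB absorbance in sub-confluent culture.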 The note with it: primary human HUVEC with PBMC. The gist of the method: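 A human primary co-culture of umbilical vein endothelium and blood mononuclear cells receives compound; relative cell number is quantified at 96 h by SRB staining and 560 nm absorbance, with DMSO-referenced bidirectional curve fitting.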

Test [5] in a line: BSK_SAg_SRB: Viability Assessment in the BioMAP Diversity Plus: SAg Assay (AID 2283096).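 Also: cells read one day after compound addition; hits may be either gain or loss of signal compared with DMSO.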 As to conditions: primary human HUVEC with PBMC. The procedure, abridged:
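Compounds were added to a human vascular co-culture of umbilical vein endothelium and PBMC. After 24 h, parallel cultures were fixed with 10% TCA, stained with 0.1% sulforhodamine B and read at 560 nm. Gain or loss of signal was fitted relative to DMSO.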

For test [6], the target named is human CYP1A1, CYP1A1 (gene 1543) (UniProt P04798). The test is described as follows: NVS_ADME_hCYP1A1: NovaScreen (NVS) CYP450-related Enzyme Activity (ADME) Assay for human CYP1A1 (AID 2283100; active = hit-call score of the fitted dose curve at least 0.9, where 1 is the maximum). The procedure, abridged:
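Inhibition of recombinant CYP1A1 turnover was assessed fluorometrically in a biochemical format 1 h after compound exposure. Testing began at 10 uM in duplicate and progressed to concentration series reaching 20 uM, with on-plate positive and negative controls.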

Test [7] has as its target Cytochrome P450 3A4 (Homo sapiens) (UniProt P08684). Put plainly: NVS_ADME_hCYP3A4: NovaScreen (NVS) CYP450-related Enzyme Activity (ADME) Assay for human CYP3A4 (AID 2283110; active = hit-call score of the fitted dose curve at least 0.9, where 1 is the maximum). The gist of the method:
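Recombinant CYP3A4 from insect cells, fluorescence enzyme read-out, 0.33 h after chemical addition. Acetonitrile = negative control/baseline. Primary HTS: 10 uM in duplicate; actives re-tested in concentration series.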

Test [8] has as its target human CYP19A1, CYP19A1 (gene 1588) (UniProt P11511). Put plainly: NVS_ADME_hCYP19A1: NovaScreen (NVS) CYP450-related Enzyme Activity (ADME) Assay for human CYP19A1 (AID 2283098; active = hit-call score of the fitted dose curve at least 0.9, where 1 is the maximum). The gist of the method:
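Fluorescence intensity read-out; activity taken as signal loss relative to acetonitrile vehicle. Extracted enzyme, specific substrate, no cells, 0.5 h exposure. Duplicate single-point screen at 10 uM, then concentration–response follow-up for actives.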

In test [9] the target is human CYP2A6, CYP2A6 (gene 1548) (UniProt P11509). Put plainly: NVS_ADME_hCYP2A6: NovaScreen (NVS) CYP450-related Enzyme Activity (ADME) Assay for human CYP2A6 (AID 2283099; active = hit-call score of the fitted dose curve at least 0.9, where 1 is the maximum). The gist of the method:
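Loss of fluorescence signal relative to acetonitrile vehicle reported CYP2A6 inhibition in a cell-free system using insect-cell-derived enzyme. Readings were taken at 0.5 h; top concentration in follow-up dose series was 20 uM.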

The target of test [10] is human CYP2B6, CYP2B6 (gene 1555) (UniProt P20813). Put plainly: NVS_ADME_hCYP2B6: NovaScreen (NVS) CYP450-related Enzyme Activity (ADME) Assay for human CYP2B6 (AID 2283101; active = hit-call score of the fitted dose curve at least 0.9, where 1 is the maximum). The procedure, abridged: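 Recombinant protein, specific fluorescent substrate, read at 1 h post-dosing. Primary: single 10 uM, duplicate; follow-up: concentration series. Activity = signal loss vs acetonitrile baseline, with positive and negative controls on every plate.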
Sequence of human CYP2B6, CYP2B6 (gene 1555) (P20813 whole entry, looked up): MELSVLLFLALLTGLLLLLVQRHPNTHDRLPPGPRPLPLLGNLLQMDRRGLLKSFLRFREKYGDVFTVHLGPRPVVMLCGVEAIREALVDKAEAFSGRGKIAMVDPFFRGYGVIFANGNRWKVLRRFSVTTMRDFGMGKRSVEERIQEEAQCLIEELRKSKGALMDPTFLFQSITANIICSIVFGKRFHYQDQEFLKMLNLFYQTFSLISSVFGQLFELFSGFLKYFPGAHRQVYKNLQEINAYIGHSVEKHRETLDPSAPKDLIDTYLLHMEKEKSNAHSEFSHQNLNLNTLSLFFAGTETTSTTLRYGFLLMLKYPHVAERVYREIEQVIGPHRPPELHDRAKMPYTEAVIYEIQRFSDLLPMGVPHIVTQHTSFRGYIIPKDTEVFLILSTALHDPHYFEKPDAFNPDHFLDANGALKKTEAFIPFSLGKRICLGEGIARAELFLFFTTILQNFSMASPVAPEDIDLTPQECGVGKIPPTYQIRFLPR

In test [11] the target is human CYP2C9, CYP2C9 (gene 1559) (UniProt P11712). Put plainly: NVS_ADME_hCYP2C9: NovaScreen (NVS) CYP450-related Enzyme Activity (ADME) Assay for human CYP2C9 (AID 2283108; active = hit-call score of the fitted dose curve at least 0.9, where 1 is the maximum). The gist of the method:
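Recombinant human CYP2C9 expressed in SF9 cells, fluorogenic substrate, fluorescence read 0.75 h after dosing. Chemicals first run in duplicate at 10 uM, with actives followed in concentration series; loss of signal versus acetonitrile baseline.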

The target in test [12] is human Acid Phosphatase 1 (ACP1), ACP1 (gene 52) (UniProt P24666). Put plainly: NVS_ENZ_hACP1: NovaScreen (NVS) Enzymatic Assay for human Acid Phosphatase 1 (ACP1) (AID 2283136; active = hit-call score of the fitted dose curve at least 0.9, where 1 is the maximum). The procedure, abridged:
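Cell-free fluorescence read-out of phosphatase activity, substrate and product separated by mobility shift, taken 1.5 h after compound addition; protein produced in Sf9. Single 25 uM duplicate screen, followed by concentration series for actives, scored as signal loss relative to DMSO.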

Test [13] addresses human CYP2D6, CYP2D6 (gene 1565) (UniProt P10635). The test is described as follows: NVS_ADME_hCYP2D6: NovaScreen (NVS) CYP450-related Enzyme Activity (ADME) Assay for human CYP2D6 (AID 2283107; active = hit-call score of the fitted dose curve at least 0.9, where 1 is the maximum). The procedure, abridged:
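Biochemical fluorescence assay, insect-cell-derived enzyme. Read at 1 h; inhibition taken from loss of signal against acetonitrile. Screened at 10 uM in duplicate, with concentration series for actives.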

For test [14], the target named is human Caspase 5 (CASP5), CASP5 (gene 838) (UniProt P51878). Put plainly: NVS_ENZ_hCASP5: NovaScreen (NVS) Enzymatic Assay for human Caspase 5 (CASP5) (AID 2283137; active = hit-call score of the fitted dose curve at least 0.9, where 1 is the maximum). The procedure, abridged: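 Caspase 5 enzyme activity, detected as fluorescence signal loss, is measured in a biochemical format using E. coli-expressed protein. Reading occurs 2 hours post-dosing. Screening runs at 25 uM, with confirmed actives titrated to 50 uM maximum.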
Sequence of human Caspase 5 (CASP5), CASP5 (gene 838) (P51878 whole entry, looked up): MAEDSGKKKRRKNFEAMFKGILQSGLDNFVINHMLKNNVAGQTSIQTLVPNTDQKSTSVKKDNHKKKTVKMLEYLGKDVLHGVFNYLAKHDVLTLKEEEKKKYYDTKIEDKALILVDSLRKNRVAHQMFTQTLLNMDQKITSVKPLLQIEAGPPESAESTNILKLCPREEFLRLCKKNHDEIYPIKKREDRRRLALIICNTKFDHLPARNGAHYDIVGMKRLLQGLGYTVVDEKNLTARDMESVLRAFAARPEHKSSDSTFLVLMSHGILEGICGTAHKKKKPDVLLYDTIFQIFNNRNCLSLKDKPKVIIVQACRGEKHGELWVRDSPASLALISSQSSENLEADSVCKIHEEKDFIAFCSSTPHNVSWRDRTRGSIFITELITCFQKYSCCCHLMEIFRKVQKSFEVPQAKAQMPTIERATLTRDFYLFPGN

Sequence of human CYP1A1, CYP1A1 (gene 1543) (P04798 whole entry, looked up): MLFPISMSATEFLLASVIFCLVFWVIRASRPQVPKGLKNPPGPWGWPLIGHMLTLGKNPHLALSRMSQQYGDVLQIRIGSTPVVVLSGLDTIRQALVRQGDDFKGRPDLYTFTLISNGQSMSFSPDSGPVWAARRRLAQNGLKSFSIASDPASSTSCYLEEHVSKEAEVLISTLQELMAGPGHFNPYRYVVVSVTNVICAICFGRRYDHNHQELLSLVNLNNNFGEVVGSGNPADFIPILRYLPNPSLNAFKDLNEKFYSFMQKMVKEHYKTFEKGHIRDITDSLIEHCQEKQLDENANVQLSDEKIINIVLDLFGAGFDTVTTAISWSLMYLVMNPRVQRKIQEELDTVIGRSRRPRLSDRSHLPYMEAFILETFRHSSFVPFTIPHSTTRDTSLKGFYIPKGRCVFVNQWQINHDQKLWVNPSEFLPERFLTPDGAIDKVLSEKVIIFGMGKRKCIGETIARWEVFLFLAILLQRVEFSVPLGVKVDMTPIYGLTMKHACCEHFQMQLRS
Sequence of human CYP19A1, CYP19A1 (gene 1588) (P11511 whole entry, looked up): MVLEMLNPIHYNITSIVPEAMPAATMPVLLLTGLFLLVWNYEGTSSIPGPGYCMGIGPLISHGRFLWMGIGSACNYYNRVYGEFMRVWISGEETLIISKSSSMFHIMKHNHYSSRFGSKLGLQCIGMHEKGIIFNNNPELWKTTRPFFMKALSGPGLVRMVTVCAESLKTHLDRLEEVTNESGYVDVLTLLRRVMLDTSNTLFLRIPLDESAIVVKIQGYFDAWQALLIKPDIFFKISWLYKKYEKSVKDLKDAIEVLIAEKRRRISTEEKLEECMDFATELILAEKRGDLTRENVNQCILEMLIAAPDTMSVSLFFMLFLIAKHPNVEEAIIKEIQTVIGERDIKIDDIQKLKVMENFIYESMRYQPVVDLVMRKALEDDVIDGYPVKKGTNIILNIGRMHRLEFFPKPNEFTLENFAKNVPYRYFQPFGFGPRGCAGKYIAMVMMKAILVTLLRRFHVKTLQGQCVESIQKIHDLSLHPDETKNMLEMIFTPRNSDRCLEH
Sequence of human CYP2C9, CYP2C9 (gene 1559) (P11712 whole entry, looked up): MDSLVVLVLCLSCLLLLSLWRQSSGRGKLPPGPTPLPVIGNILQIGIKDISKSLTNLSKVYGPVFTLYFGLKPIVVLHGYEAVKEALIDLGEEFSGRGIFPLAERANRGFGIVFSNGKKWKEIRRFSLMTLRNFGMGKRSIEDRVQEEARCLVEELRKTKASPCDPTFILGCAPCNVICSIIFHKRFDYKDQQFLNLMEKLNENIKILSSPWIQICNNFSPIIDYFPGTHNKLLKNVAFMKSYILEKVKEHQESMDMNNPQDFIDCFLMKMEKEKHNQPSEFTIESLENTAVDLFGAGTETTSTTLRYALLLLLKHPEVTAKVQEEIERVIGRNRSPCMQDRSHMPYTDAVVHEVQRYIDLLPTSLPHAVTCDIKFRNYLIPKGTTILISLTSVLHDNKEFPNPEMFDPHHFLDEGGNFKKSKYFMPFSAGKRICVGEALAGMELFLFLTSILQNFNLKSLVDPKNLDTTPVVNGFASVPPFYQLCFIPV
Sequence of human CYP2D6, CYP2D6 (gene 1565) (P10635 whole entry, looked up): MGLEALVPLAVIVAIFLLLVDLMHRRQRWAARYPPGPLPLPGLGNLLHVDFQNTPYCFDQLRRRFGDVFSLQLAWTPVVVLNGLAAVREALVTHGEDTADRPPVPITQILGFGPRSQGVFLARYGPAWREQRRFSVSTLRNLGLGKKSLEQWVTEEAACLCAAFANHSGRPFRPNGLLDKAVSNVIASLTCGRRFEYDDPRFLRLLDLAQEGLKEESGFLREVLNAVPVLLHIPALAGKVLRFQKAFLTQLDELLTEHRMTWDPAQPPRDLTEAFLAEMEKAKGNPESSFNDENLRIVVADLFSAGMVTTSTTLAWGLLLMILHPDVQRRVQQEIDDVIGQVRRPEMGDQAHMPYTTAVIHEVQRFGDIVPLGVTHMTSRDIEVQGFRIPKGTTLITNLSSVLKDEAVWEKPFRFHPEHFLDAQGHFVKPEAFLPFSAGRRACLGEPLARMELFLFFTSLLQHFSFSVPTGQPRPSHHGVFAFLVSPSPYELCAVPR
Sequence of human Acid Phosphatase 1 (ACP1), ACP1 (gene 52) (P24666 whole entry, looked up): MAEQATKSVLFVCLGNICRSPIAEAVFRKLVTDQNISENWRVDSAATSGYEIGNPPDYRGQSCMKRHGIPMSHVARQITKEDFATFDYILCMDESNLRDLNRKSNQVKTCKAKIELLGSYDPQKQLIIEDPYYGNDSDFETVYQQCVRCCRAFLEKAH
Sequence of Cytochrome P450 3A4 (Homo sapiens) (P08684 whole entry, looked up): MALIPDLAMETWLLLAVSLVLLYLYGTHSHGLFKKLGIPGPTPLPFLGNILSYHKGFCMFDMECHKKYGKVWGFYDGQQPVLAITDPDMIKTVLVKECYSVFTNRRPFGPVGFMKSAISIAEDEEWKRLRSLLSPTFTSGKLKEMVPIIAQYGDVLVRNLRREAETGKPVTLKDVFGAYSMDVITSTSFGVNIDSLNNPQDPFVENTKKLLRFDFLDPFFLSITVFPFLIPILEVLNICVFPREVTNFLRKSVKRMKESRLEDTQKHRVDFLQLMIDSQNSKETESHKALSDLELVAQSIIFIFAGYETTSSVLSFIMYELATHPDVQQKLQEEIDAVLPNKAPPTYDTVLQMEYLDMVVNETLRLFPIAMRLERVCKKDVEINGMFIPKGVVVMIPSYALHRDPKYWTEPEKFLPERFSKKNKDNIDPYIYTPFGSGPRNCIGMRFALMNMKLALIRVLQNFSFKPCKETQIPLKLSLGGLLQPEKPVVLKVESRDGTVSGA
Sequence of human CYP2A6, CYP2A6 (gene 1548) (P11509 whole entry, looked up): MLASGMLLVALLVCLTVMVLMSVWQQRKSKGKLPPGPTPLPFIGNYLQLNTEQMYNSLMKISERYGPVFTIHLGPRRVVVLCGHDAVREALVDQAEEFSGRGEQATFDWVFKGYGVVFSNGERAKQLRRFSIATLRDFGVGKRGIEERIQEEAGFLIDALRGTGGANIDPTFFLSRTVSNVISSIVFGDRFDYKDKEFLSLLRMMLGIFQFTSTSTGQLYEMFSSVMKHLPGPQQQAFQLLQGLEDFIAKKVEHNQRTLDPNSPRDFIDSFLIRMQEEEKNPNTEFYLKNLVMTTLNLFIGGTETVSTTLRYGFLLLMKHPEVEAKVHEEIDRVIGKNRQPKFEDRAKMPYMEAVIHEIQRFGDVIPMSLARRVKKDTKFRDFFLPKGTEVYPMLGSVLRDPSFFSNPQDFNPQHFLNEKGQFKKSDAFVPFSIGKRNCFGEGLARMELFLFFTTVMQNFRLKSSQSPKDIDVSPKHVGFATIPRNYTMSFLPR

Consider `CC(=O)OCC(COC(C)=O)OC(C)=O`, for which the result in test [1], in test [2], in [3], in test [4], in test [5] and in test [6] was inactive. The compound was classed as inactive in test [7].
Broadly, the AC50 is the concentration at which the activity in the assay is half-maximal. `Nc1nc(=S)c2[nH]cnc2[nH]1`: the result in test [1], in test [2], in test [3] and in test [5] was inactive. For the same compound, the AC50 in test [4] is 13.5 µM (active).
`CC(C)(C)c1ccccc1`: the result in test [1], in [2], in test [3], in test [4] and in [5] was inactive.
For the compound `Nc1nc(Cl)nc2c1ncn2[C@H]1C[C@H](O)[C@@H](CO)O1`, the compound was called inactive in test [8].
For `CCCCCCC(C=O)=Cc1ccccc1`, the compound was classed as inactive in test [8].
As for `CCc1nc(N)nc(N)c1-c1ccc(Cl)cc1`, in test [9], the result was inactive.
For `COC(=O)[C@H]1[C@H]2C[C@@H]3c4[nH]c5cc(OC)ccc5c4CCN3C[C@H]2C[C@@H](OC(=O)c2cc(OC)c(OC)c(OC)c2)[C@@H]1OC`, in test [6], the compound was called inactive.
Take `CC(COCC(C)OC(=O)c1ccccc1)OC(=O)c1ccccc1` (configuration not stated): the compound was classed as inactive in test [10].
In the case of `Cc1ccc(-c2cc(C(F)(F)F)nn2-c2ccc(S(N)(=O)=O)cc2)cc1`, in [11], the AC50 is 6 µM (active).
On to `CCCCCCC(CCCCCCCCCCC(=O)OCC(COC(C)=O)OC(C)=O)OC(C)=O` (configuration not stated), for which, in test [11], the AC50 was 1.41 µM (active).
Take `COc1ccc(OC(F)(F)F)cc1CN[C@H]1CCCN[C@H]1c1ccccc1`: in test [12], the compound was called inactive.
In the case of `CCCCC(CC)COP(=O)(OCC(CC)CCCC)OCC(CC)CCCC` (configuration not stated), the concentration at half-maximal activity (AC50) in [2] is 0.197 µM (active); in test [4], 5.3 µM (active); in test [5] it was 5.38 µM (active). Also, the compound was classed as inactive in [11].
In the case of `Cc1c(C)c2c(c(C)c1O)CCC(C)(COc1ccc(CC3SC(=O)NC3=O)cc1)O2` (configuration not stated), the AC50 in test [2] is 20 µM (active); in test [3], 32.8 µM (active); in test [4], 14.1 µM (active); in test [5], 23.7 µM (active). In addition, in test [11], the outcome was inactive.
As for `CSc1ccc(Oc2ccc(S(N)(=O)=O)cc2CN(C)C)cc1C`, the outcome in test [2] and in test [5] was inactive. For the same compound, the values for the AC50 in [4], in test [13] and in test [11] were 23.3 µM (active), 4.8 µM (active) and 4.84 µM (active), respectively.
As for `CC(=O)OC1CC(C)OC(C)O1` (configuration not stated), the outcome in [2], in [5], in test [6] and in [13] was inactive. The figures for the AC50 in test [4] and in test [11] were 13.5 µM (active) and 4.37 µM (active), respectively.
In the case of `CCCCC(CC)COC(=O)CCCCCCCC(=O)OCC(CC)CCCC` (configuration not stated), the result in test [2], in test [4] and in test [5] was inactive.
Regarding `CC(=O)[C@@]1(O)CC[C@H]2[C@@H]3CCC4=CC(=O)CC[C@]4(C)[C@H]3CC[C@@]21C`, the outcome in test [2], in [4] and in test [5] was inactive.
In the case of `CCC(C)N(C)C(=O)c1cc2ccccc2c(-c2ccccc2Cl)n1` (configuration not stated), the result in [2], in [3], in test [4], in test [5] and in test [6] was inactive. In test [11], the AC50 was 4.2 µM (active).
With `CC(N)=O`, the outcome in [2], in test [3], in test [4], in [5] and in test [8] was inactive.
On to `OCC(CO)n1cnc(-c2ccc(F)cc2)c1-c1ccnc(Oc2ccccc2)n1`, for which the AC50 is 2.47 µM (active) in [2], 0.24 µM (active) in test [3] and 18.1 µM (active) in [4]. Besides, in test [5], the result was inactive.
With `CCCCC(CC)CO` (configuration not stated), the result in test [2], in test [4] and in [5] was inactive.
Regarding `N[C@@H](Cc1c[nH]c2ccccc12)C(=O)O`, the outcome in test [2], in test [3], in test [4] and in [5] was inactive.
As to `CCCCCCCCCCCCCCOS(=O)(=O)O`, the concentration at half-maximal activity (AC50) in [2] is 34.2 µM (active); in test [14] it was 2.27 µM (active). Moreover, the outcome in test [4] and in [5] was inactive.
